TsaE inh: qHTS Assay for Inhibitors of YjeE. tRNA threonylcarbamoyladenosine biosynthesis protein TsaE (Escherichia coli (strain …. purified YjeE enzyme, qHTS inhibition assay. Potency, µM. 71,000 compounds, 0.05% hits. AID 605, 2007
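Purified YjeE (10 uM) with BODIPY Texas Red-labeled ADP probe (2 uM); compounds pin-transferred, 15 min at room temperature. Binding inhibition read as decreased fluorescence polarization; ADP titration as control.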
BRCT PPI green: qHTS Assay for Inhibitors of BRCT-Phosphoprotein Interaction (Green Fluorophore); Breast cancer type 1 susceptibility protein (Homo sapiens), P38398; BRCA1 BRCT-phosphopeptide binding, green fluorescence polarization; Potency, µM (titrated, usually from 76.9 µM), inactives show at the highest dose activity change, negative = inhibition, usual class: inhibitors; 75,000 compounds, 0.05% hits;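 note: potency is the fitted concentration of half-maximal effect; plate controls were peptide without protein for full effect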
Target sequence (P38398 whole entry, looked up): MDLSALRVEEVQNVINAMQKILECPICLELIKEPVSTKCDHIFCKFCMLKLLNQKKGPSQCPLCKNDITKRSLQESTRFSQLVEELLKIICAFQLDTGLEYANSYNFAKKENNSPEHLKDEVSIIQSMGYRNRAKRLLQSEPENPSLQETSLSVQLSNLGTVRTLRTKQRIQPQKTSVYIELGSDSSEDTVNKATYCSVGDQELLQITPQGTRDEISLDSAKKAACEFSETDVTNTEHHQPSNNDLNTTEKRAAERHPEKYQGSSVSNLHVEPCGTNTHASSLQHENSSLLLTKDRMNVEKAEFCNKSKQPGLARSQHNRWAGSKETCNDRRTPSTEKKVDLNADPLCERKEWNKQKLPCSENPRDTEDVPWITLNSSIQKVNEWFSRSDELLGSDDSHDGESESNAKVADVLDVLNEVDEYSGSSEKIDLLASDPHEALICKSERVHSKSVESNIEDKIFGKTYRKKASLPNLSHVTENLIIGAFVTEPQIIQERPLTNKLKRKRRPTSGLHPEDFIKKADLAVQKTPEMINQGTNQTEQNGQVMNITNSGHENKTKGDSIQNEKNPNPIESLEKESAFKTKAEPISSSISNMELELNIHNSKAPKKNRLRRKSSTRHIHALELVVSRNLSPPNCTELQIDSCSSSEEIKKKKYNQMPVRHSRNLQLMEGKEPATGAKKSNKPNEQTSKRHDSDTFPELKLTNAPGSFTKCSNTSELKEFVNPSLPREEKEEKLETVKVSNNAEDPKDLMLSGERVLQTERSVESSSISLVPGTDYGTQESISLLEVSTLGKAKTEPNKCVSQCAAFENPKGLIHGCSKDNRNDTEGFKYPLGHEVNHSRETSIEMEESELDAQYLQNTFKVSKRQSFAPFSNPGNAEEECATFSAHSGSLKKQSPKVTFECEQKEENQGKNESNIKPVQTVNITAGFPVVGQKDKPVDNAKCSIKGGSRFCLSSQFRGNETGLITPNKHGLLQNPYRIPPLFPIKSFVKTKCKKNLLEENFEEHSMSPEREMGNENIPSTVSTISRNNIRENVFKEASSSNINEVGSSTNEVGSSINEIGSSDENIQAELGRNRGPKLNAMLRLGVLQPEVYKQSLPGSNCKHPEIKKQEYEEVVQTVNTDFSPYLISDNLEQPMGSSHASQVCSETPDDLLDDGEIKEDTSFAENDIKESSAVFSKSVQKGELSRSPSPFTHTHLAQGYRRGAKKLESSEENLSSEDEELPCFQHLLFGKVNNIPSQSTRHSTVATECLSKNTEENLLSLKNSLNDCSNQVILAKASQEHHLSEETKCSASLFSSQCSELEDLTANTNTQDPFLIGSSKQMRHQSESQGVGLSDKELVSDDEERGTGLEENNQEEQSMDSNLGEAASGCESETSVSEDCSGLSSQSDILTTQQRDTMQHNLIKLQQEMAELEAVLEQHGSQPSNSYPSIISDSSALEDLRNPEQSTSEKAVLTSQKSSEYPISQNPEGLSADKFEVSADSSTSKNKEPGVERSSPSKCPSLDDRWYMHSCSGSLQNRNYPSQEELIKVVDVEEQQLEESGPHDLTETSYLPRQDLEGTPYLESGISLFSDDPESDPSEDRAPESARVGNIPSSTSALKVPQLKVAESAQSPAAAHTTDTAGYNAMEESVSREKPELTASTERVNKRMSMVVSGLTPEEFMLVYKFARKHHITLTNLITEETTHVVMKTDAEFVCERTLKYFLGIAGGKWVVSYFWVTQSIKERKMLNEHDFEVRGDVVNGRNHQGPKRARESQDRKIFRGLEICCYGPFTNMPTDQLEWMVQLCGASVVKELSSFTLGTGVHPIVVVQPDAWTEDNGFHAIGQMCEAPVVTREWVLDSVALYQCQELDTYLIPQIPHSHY
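Compounds were incubated for 12 min at room temperature with a complex of 100 nM fluorescein-tagged pBACH1 decapeptide and 250 nM His-tagged BRCT protein. Buffer was phosphate pH 7.3 with EDTA, DTT and Tween 20. Disruption of binding lowers the polarization signal.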
BRCT inh red: qHTS Assay for Inhibitors of BRCT-Phosphoprotein Interaction (Red Fluorophore); Potency, µM (series often up to 76.9 µM), for inactives: top-dose activity change, negative = inhibition, actives largely listed as inhibitors; 75,000 compounds, 0.03% hits; BRCT-phosphopeptide binding, red fluorescence polarization; AID 892, 2007; Breast cancer type 1 susceptibility protein (Homo sapiens), P38398; note: % is set by controls: 0 for no effect and ±100 for the full control effect
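Fluorescence polarization: 100 nM His-tagged BRCA1 BRCT with 100 nM TAMRA-labelled phospho-BACH1 decapeptide, phosphate buffer pH 7.3 with 150 mM NaCl, DTT, 0.01% Tween 20; 12 min RT. Binding inhibition seen as FP decrease.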
DNA Pol III inh: qHTS Assay for Inhibitors of DNA Polymerase III Holoenzyme System | reconstituted DNA polymerase III holoenzyme replication, biochemical | 71,000 compounds, 0.25% hits | Potency, µM (highest dose often 57.1 µM), for the others: at the top dose activity change, negative = inhibition | AID 603, 2007; note: potency is the fitted concentration of half-maximal effect; % is set by controls: 0 for no effect and ±100 for the full control effect
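Reconstituted *E. coli* holoenzyme (0.35 nM Pol III, 1 nM beta, 154 nM SSB, 2 nM primase) was preincubated with compound for 15 min at RT. Synthesis on 1.4 nM ssM13Gori ran 35 min, then was stopped with PicoGreen/EDTA and read as dsDNA fluorescence.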
IMPase cell inh: qHTS Assay for Identifying the Cell-Membrane Permeable IMPase Inhibitors. Inositol monophosphatase 1 (Rattus norvegicus), P97697. 120,000 tested, under 10 active. AID 901, 2007. CHO-M1 cells, IP1 accumulation, HTRF TR-FRET ratio. inhibition (IP1 accumulation), % at 46.1 µM; active = well fitted curve in the direction sought with a large enough effect in the signal ratio, not every such curve was filed as active; inconclusive = small, poorly fitted or top-dose-only effect, or a change in a side signal; inactive = no such curve, though single readings can be large or run the other way; the % refers to the signal ratio;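 note: cells stimulated with carbachol in lithium chloride buffer; plate controls were DMSO basal wells for no effect and reference inhibitor wells for full effect; higher means more IMPase inhibition seen as more IP1 and lower FRET ratio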
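Measured: the HTRF emission ratio (665/620 nm) plus the 620 nm donor channel, each fitted to the Hill equation to give AC50. Cells were CHO-M1 given compounds up to 46 uM and a 30 min carbachol stimulation at 37C.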
Hsp90 Hop PPI: qHTS Assay for Disrupters of an Hsp90 Co-Chaperone Interaction; AID 595, 2007; Hsp90 C-terminal peptide / TPR2A (Hop) interaction, human; 71,000 compounds, 0.44% hits; Potency, µM (top dose mostly 57 µM), for inactives: at the highest dose activity change, negative = inhibition; AlphaScreen TPR2A-His6 binding biotin-Hsp90 C-terminal peptide; active = well fitted curve in either direction with a large enough effect; inconclusive = small, poorly fitted or top-dose-only effect, or another doubt; note: potency is the fitted concentration of half-maximal effect; % is set by controls: 0 for no effect and ±100 for the full control effect
An asterisk follows results filed as active; i = inactive; ? = inconclusive; . = no result given; ! = repeats disagree; [ ] = dose if it differs, or a comment. This is one part of a sample in which hits are shown more often than they occur. Unless noted, calls come from the whole dose curve; as a rule, active = well fitted curve in the direction sought with a large enough effect; inconclusive = small, poorly fitted or top-dose-only effect, or another doubt; inactive = no such curve, though single readings can be large; an effect the other way counts as inactive or inconclusive.

SMILES | TsaE inh | BRCT PPI green | BRCT inh red | DNA Pol III inh | IMPase cell inh | Hsp90 Hop PPI
c1ccc2c(NC3CCNCC3)nc(-c3ccoc3)nc2c1 | i | -1% | -1% | -16% | . | -10%
O=c1[nH]n(-c2cccc3cccnc23)c(=O)c2ccccc12 | i | 0% | -1% | -4% | 0 | -4%
O=c1c(-c2ccc(Cl)cc2)nc2cnc(N3CCNCC3)nc2n1Cc1cccs1 | i | 19% | 11% | 25µM* | . | 14%
Oc1c(CN2CCN(c3ccccn3)CC2)cc(Cl)c2cccnc12 | i | -3% | 2% | -5% | 3 | 7.9µM*
C=Cc1c(C)c2cc3nc(cc4[nH]c(cc5nc(cc1[nH]2)C(C)=C5CCC(=O)O)c(CCC(=O)OC)c4C)[C@@]1(C)C3=CC=C(C(=O)OC)[C@H]1C(=O)OC (tested in a mixture with another compound) | i | -1%[34.4 µM] | -1%[34.4 µM] | 1%[25.6 µM] | 13[20.6 µM] | 0.25µM*
Cc1cc(C)c(C#N)c(SCC(=O)OC2CCCCC2)n1 | i | 2% | -2% | 3% | 13 | 32µM*
O=c1c2ccccc2oc2cc(O)c(C3COCC(CO)C(O)C(O)C3O)c(O)c12 (stereo not drawn) | . | 0% | -1% | . | ? | .
O=c1cc(-c2cccc(O)c2)oc2c(O)c(O)ccc12 | i | 0% | 1% | ? | ? | -26%
CCOC(=O)CSc1nc(C)cc(C)c1C#N | . | . | . | . | -4 | .
Cc1nc(NCc2ccccc2)c2nc(-c3ccccc3)n(CCN(C)C)c2n1 | i | 1% | -4% | -3% | . | -2%
S=C(Nc1ccccn1)c1ccccn1 | i | -1% | 1% | -4% | 5 | 10µM*
Oc1ccc(CNCc2ccccc2)c2cccnc12 | i | -2%[15.4 µM] | -2%[15.4 µM] | -5%[11.4 µM] | . | ?
Cc1nc2cnc(N3CCOCC3)nc2n(C[C@H]2CCCO2)c1=O | i | 0% | 0% | -8% | . | -3%
CCCCOC(=O)CN1C(=O)c2ccc(C(=O)OCCCC)cc2C1=O | i | 3% | -2% | -2% | 7 | 25µM*
CN(C)c1ccc(N=Nc2cccc3ccoc23)cc1 | i | 1%[15.4 µM] | -2%[15.4 µM] | -8%[11.4 µM] | . | 4µM*
COc1cccc(-c2nc(NC3CCNCC3)c3ccccc3n2)c1 | i | -1% | -6% | 32µM* | . | 3%
CC(C)n1c2ccccc2c2nc3ccccc3nc21 | i | -1% | -2% | -3% | -4 | 32µM*
Cc1ccc(C)c(NS(=O)(=O)c2cc(C(=O)Nc3cccc(N(C)S(C)(=O)=O)c3)ccc2C)c1 | . | . | . | . | -1 | .
Cc1cc(O)c2c(c1)C(=O)c1cc(O)cc(O)c1C2=O | i | 3% | -2% | -17% | 5 | 5µM*!
Oc1ccc(COCc2ccccc2)c2cccnc12 | i | 1% | 0% | -5% | 4 | 25µM*
COc1ccc(-n2c(=O)c(-c3cccs3)nc3cnc(N4CCOCC4)nc32)cc1 | i | -1% | 3% | -8% | . | -2%
Oc1c(CN2CCCCC2)cc(COCc2ccccc2)c2cccnc12 | i | 0% | 0% | -9% | 14 | 2.5µM*
CCCCCCCCCCCCCCC/C=C\[C@H](O)[C@@H](NC(=O)CCCCCCCCCCCCC)OC (tested in a mixture with another compound) | i | -2% | 2% | -5% | -3 | -3%
CCCOC(=O)CN1C(=O)c2ccc(C(=O)OCCC)cc2C1=O | i | -2% | 0% | -5% | 1 | 1%
O[N+]1=CC=CCC1=S.On1ccccc1=S.[Zn] | . | 3%[3.08 µM] | 1% | . | . | .
SMILES | TsaE inh | BRCT PPI green | BRCT inh red | DNA Pol III inh | IMPase cell inh | Hsp90 Hop PPI
Cc1cccc(CNc2cc(-c3ccccc3C)ncn2)c1 | i | 2% | 0% | -9% | . | 6%
Cc1ccc(C(=O)Nc2ccc(S(=O)(=O)O)c3cc(S(=O)(=O)O)cc(S(=O)(=O)O)c23)cc1NC(=O)c1cccc(NC(=O)Nc2cccc(C(=O)Nc3cc(C(=O)Nc4ccc(S(=O)(=O)O)c5cc(S(=O)(=O)O)cc(S(=O)(=O)O)c45)ccc3C)c2)c1 | i | 2% | 51% | 32µM* | -2 | ?
O=C(O)CCc1c2ccc(=O)c(O)c-2oc2c(O)c(O)ccc12 | i | ? | ? | 0.079µM* | . | ?
CN(C)c1ccc(-c2nc(NC3CCNCC3)c3ccccc3n2)cc1 | i | -2% | 1% | ? | . | -7%
CCOc1ccc2nc3cc(N=Nc4ccc(N)nc4N)ccc3c(N)c2c1 | i | -6%[15.4 µM] | -3%[15.4 µM] | 3.2µM* | . | -18%[11 µM]
CN1CCN(c2ncc3nc(-c4cccs4)c(=O)n(Cc4cccs4)c3n2)CC1 | i | -1% | 0% | -18% | . | ?
O=c1c(-c2cccs2)nc2cnc(N3CCNCC3)nc2n1Cc1cccs1 | i | 2% | 0% | 7.9µM* | . | ?
Brc1ccc(-c2nn3c(-c4ccco4)nnc3s2)o1 | i | -11% | -11% | 25µM* | ? | -9%
COCc1cc(CN2CCCC2)c(O)c2ncccc12 | i | -1% | 0% | -3% | 13 | 3.2µM*
O=C(O)c1ccc(N[C@H](c2ccccc2)c2ccc3cccnc3c2O)cc1 | i | -1%[15.4 µM] | 0%[15.4 µM] | -12%[11.4 µM] | . | -19%[11 µM]
C1=CC2c3ccccc3NC(c3ccncc3)C2C1 (stereo not drawn) | i | -1% | 0% | -2% | 5 | ?
COc1ccccc1N1CCN(CCN(C(=O)c2ccc(I)cc2)c2ccccn2)CC1 | i | . | . | -2% | . | -17%
CCc1cccc2nc3c(c([Si](CC)(CC)CC)c12)Cn1c-3cccc1=O | i | 23% | -2% | 1% | . | 25µM*
CCOCCCn1c(=N)c(C(N)=S)cc2c(=O)n3cccc(C)c3nc21 | i | 3% | 1% | 25µM* | -2 | -23%
c1coc(-c2nc(-c3ccco3)c(-c3ccco3)nc2-c2ccco2)c1 | i | 13µM* | ? | 1.6µM* | 4 | ?
COc1cc2nc(N3CC=[N+](C(=O)c4ccco4)CC3)nc(N)c2cc1OC | i | -2% | 1% | 4% | 2 | -9%
Clc1ccc(-c2ccc(-c3nn4c(-c5ccco5)nnc4s3)o2)cc1 | i | -2% | -8% | -11% | . | -17%
CC(C)[C@@H](CC(=O)N[C@@H]1CCNC[C@H]1C(=O)N[C@H](CC(=O)N[C@@H](CCC(=O)O)CC(=O)O)Cc1ccccc1)NC(=O)C[C@H](Cc1c[nH]c2ccccc12)NC(=O)[C@@H]1CCCC[C@H]1N | ? | . | . | 0% | . | 32µM*
